Screening results (PubChem)
This excerpt belongs to a sample that is enriched for hits.
AMA1 RON2 block – disrupts binding of P. falciparum AMA1 to RON2; AlphaScreen AMA1-biotinylated RON2 peptide binding; Potency, µM (top dose mostly 58.2 µM), for inactives: at the highest dose activity change, negative = inhibition, hits mostly inhibitors; 360,000 tested, 0.2% active; active means well fitted inhibition curve with a large enough effect; inconclusive means small, poorly fitted or top-dose-only effect; inactive means no such curve, though single readings can be large or run the other way;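 further: potency means the concentration at half of the fitted maximal effect; 0% = vehicle wells and -100% = peptide control; nearly all actives have a fitted effect of over 45% in size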
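AMA1 (3D7) with his tag at 25 nM final met compounds first, then biotinylated RON2 peptide at 25 nM; detection used donor plus acceptor beads, 10 µg/mL apiece, read by AlphaScreen after 30 min at room temperature.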
LASV entry inh – inhibitors of Lassa virus binding or cell entry; AID 540256; Lassa virus pseudotype entry inhibition, cell reporter; Potency, µM (top dose mostly 37.9 µM), inactives show top-dose activity change, negative = inhibition, actives largely listed as inhibitors; 300,000 tested, 1.2% active; calls by dose curve; tested in HEK293 cells; further: potency means the concentration at half of the fitted maximal effect; on the % scale 0 is the no-effect control and ±100 the full control effect; nearly all actives have a fitted effect of over 50% in size
Shiga toxin inh – blocks Shiga toxin action in Vero cells. Vero cells, Shiga toxin protein synthesis inhibition reporter. inhibition, % at 38.7 µM. 290,000 tested, 9.2% active; in the data active means inhibition mostly above about 28%, no sharp cut-off; inactive means mostly below about 43%; further: 0% is about no effect
MARV entry inh – inhibitors of Marburg virus binding or cell entry | Marburg virus pseudotyped entry inhibition, cell reporter | Potency, µM (series often up to 37.8 µM), for the others: at the top dose activity change, negative = inhibition, most hits filed as inhibitors | 300,000 tested, 1.8% active; calls by dose curve; tested in HEK293 cells; further: potency means the concentration at half of the fitted maximal effect; on the % scale 0 is the no-effect control and ±100 the full control effect
CHX counter – affects cycloheximide protein synthesis inhibition readout, counter-screen. cell reporter, cycloheximide protein synthesis inhibition counterscreen. max response, %. 300,000 tested, 12% active. AID 2314; in the data active means max response mostly above about 13%, no sharp cut-off; inactive means mostly below about 14%; further: read at 38.3 µM for the half of the compounds with a filed dose; 0% is about no effect
* hit, by the source's call; [ ] = another dose, or the depositor's remark.

Cc1ccc(CNC(=O)CSc2nc3c(sc4ccccc43)c(=O)n2CCCOC(C)C)cc1 was read as LASV entry inh -10%[46.1 µM].
Screening O=C(CCCN1CCC(O)(c2cccc(C(F)(F)F)c2)CC1)c1ccc(F)cc1 returned AMA1 RON2 block 4%, LASV entry inh inconclusive and MARV entry inh 11µM*.
NCCc1ccc(O)c(O)c1 was read as AMA1 RON2 block inconclusive, LASV entry inh -34%, Shiga toxin inh 9, MARV entry inh inconclusive and CHX counter -1.
Screening Cc1cccc(NC(=O)c2onc3c2CCCC3)n1 returned AMA1 RON2 block 19%, LASV entry inh inconclusive, Shiga toxin inh 23, MARV entry inh 1.3µM* and CHX counter 33*.
Screening c1ccc(-c2ccc(-c3[nH]ncc3CN3CCC(N4CCSCC4)CC3)cc2)cc1 returned AMA1 RON2 block -4%, LASV entry inh 7%, Shiga toxin inh 48*, MARV entry inh -11% and CHX counter 7.3*.
O=C(CCNC(=O)c1ccco1)Nc1nc(-c2ccccc2)cs1 was read as AMA1 RON2 block -18%, LASV entry inh inconclusive and MARV entry inh -25%.
`Cc1cc(C)nc(NC(=O)/C=C/c2ccc3c(c2)OCO3)c1` gave AMA1 RON2 block 16%, LASV entry inh inconclusive, Shiga toxin inh 66*, MARV entry inh inconclusive and CHX counter 52*.
CCc1c(N)nc(N)nc1Nc1ccccc1C was read as AMA1 RON2 block -10%, LASV entry inh 7% and MARV entry inh -16%.
`CN(Cc1ccccc1)c1nccn2ccnc12` gave AMA1 RON2 block 96%.
For c1ccc(CSc2nccc(-c3ccco3)n2)cc1 the results were AMA1 RON2 block 0%.
Screening COc1ccccc1Nc1nc(N)nc(CSc2nnc(C)s2)n1 returned AMA1 RON2 block -3%, LASV entry inh 19%, Shiga toxin inh 11, MARV entry inh 3% and CHX counter 1.
Screening CCn1c2ccccc2c2cc(/C=N/n3c(-c4cc(C)[nH]n4)n[nH]c3=S)ccc21 returned AMA1 RON2 block 43%, LASV entry inh inconclusive, Shiga toxin inh 13, MARV entry inh 5µM* and CHX counter 2.
COc1cc(NC(=O)C(C)C)ccc1NC(=O)c1ccco1 was read as AMA1 RON2 block 24%, LASV entry inh 8%, Shiga toxin inh 63, MARV entry inh 26% and CHX counter 58*.
COc1ccc(-c2nnc(SCC(=O)NC(=O)NCc3ccco3)o2)cc1 was read as AMA1 RON2 block 2%, LASV entry inh -1%, Shiga toxin inh 14, MARV entry inh inconclusive and CHX counter 9.4*.
`COc1ccc(C2CC(c3ccccc3)=NN2c2ccc(Cl)c(C(=O)O)c2)cc1` (centres undefined) gave AMA1 RON2 block -17%, LASV entry inh 5%[46.1 µM], Shiga toxin inh 45*, MARV entry inh -6%[46.1 µM] and CHX counter 26*.
`COc1ccc(NC2=CC(c3ccc(OC)cc3)N(c3ccc(OC)cc3)C2=O)cc1` (centres undefined) gave AMA1 RON2 block -7%, Shiga toxin inh 22 and CHX counter 2.
Screening Cc1c2ccccc2nc2c(F)c(NC(C)C)c(F)c(F)c12 returned AMA1 RON2 block 13%, LASV entry inh 15%, Shiga toxin inh 55*, MARV entry inh inconclusive and CHX counter 45*.
Screening Cc1cc(=O)n2c(C(=O)Nc3ccc(F)c(Cl)c3)c(C(=O)Nc3cccc(C)c3C)sc2n1 returned LASV entry inh inconclusive and MARV entry inh -2%[46.1 µM].
`Cc1cc(-c2ccco2)n(-c2ccccc2)n1` gave AMA1 RON2 block -8%, LASV entry inh inconclusive, Shiga toxin inh -11, MARV entry inh 1% and CHX counter 1.
For O=C1c2ccccc2C(=O)c2c1cccc2N1CCCC1 the results were AMA1 RON2 block 13µM*, LASV entry inh 13%, Shiga toxin inh 56*, MARV entry inh inconclusive and CHX counter 43*.
`Cc1[nH]nc(SCC(=O)N2CCC(C)CC2)c1[N+](=O)[O-]` gave AMA1 RON2 block -7%, LASV entry inh 12%, Shiga toxin inh 18, MARV entry inh -2%[46.1 µM] and CHX counter 17*.
`COc1ccccc1NS(=O)(=O)c1ccc(C)c(C(=O)NCCCN2CCCC2=O)c1` gave AMA1 RON2 block -5%, LASV entry inh 6% and MARV entry inh 1%[46.1 µM].
COc1ccc(OCc2cc(C(=O)N3CCN(CC4CC4)CC3)no2)c(Cl)c1 was read as AMA1 RON2 block 18%, Shiga toxin inh 55* and CHX counter 52*.
Screening CCN1C(=O)c2ccc(C(=O)Nc3ncc(C)s3)cc2C1=O returned AMA1 RON2 block 91%, LASV entry inh -14%, Shiga toxin inh 56*, MARV entry inh 0%[46.1 µM] and CHX counter 51*.
`Cc1ccc(NC(=O)C2Cc3ccccc3CN2C(=O)c2ccccc2)cc1Cl` (centres undefined) gave AMA1 RON2 block -3%[11.6 µM], LASV entry inh -17%, Shiga toxin inh 3, MARV entry inh inconclusive and CHX counter 18*.
Screening CC1(NC(=O)c2cc(Cl)nc3ccccc23)CCS(=O)(=O)C1 (centres undefined) returned AMA1 RON2 block 0%.
For O=C1CCCC(=O)N1c1ccc(Oc2ccc(Cl)cc2)cc1 the results were AMA1 RON2 block -11%, LASV entry inh 1%, Shiga toxin inh 41*, MARV entry inh 9% and CHX counter 22*.
CCN(CC)CCN1C(=O)C(=O)/C(=C(\O)c2ccc(F)cc2)[C@@H]1c1ccncc1 was read as MARV entry inh -20%.
Screening COc1ccc(/C=N/OCC(=O)NC(c2ccccc2)c2ccccc2)c(OC)c1 returned AMA1 RON2 block 6%, LASV entry inh 2.2µM*, Shiga toxin inh -5, MARV entry inh inconclusive and CHX counter -4.
O=C1CCCCC1Sc1nnc(-c2ccc3c(c2)OCO3)o1 (centres undefined) was read as AMA1 RON2 block -15%, LASV entry inh inconclusive, Shiga toxin inh -28, MARV entry inh 5.6µM* and CHX counter -12.
`CC(=O)Nc1ccc(NC(=O)CCn2cnnn2)cc1` gave AMA1 RON2 block 20%, Shiga toxin inh 11, MARV entry inh -1%[46.1 µM] and CHX counter -2.
Screening CCCc1c(C(=O)Nc2ccc(F)cc2C)cnn1-c1ccccc1 returned AMA1 RON2 block -14%, LASV entry inh -13%, Shiga toxin inh -6, MARV entry inh 1% and CHX counter 6.
For COc1ccc(C(=O)CC(=O)C(=O)Nc2cccc(C(C)=O)c2)cc1 the results were AMA1 RON2 block 44%, LASV entry inh -1%[46.1 µM], Shiga toxin inh 24, MARV entry inh 23%[46.1 µM] and CHX counter 17*.
CCc1nnc(NC(=S)Nc2ccccc2)s1 was read as AMA1 RON2 block 59%, LASV entry inh 5%, Shiga toxin inh 99*, MARV entry inh -26% and CHX counter 45*.
Screening CC(C)(C)c1cc(C(=O)NNC(=O)Nc2ccccc2)n(Cc2ccccc2)n1 returned AMA1 RON2 block 79%, Shiga toxin inh -2 and CHX counter 0.
Screening CCCNC(=O)Cn1cnc2sc(C(=O)Nc3ccc4c(c3)OCO4)c(C)c2c1=O returned AMA1 RON2 block 0%, LASV entry inh 35%, Shiga toxin inh -5, MARV entry inh -25% and CHX counter 2.
